Experiment [1] can be described thus: qHTS assay to identify aromatase inhibitors - cell viability counter screen (AID 743084).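 Note: cells stimulated with testosterone during compound exposure; nearly all actives have a fitted effect of over 55% in size.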 Note: potency is the fitted concentration of half-maximal effect. For orientation: qHTS replaces the single test concentration by a dilution series.
Experiment [2] concerns the target Aryl hydrocarbon receptor (Homo sapiens) (UniProt P35869). As to the kind of experiment: qHTS assay to identify small molecule that activate the aryl hydrocarbon receptor (AhR) signaling pathway (AID 743085).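 Note: HG2L7.5c1 human HepG2 liver cells with stably integrated DRE-driven firefly reporter; series mostly up to about 70 µM; nearly all actives have a fitted effect of over 15% in size.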 The essentials: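 Stably transfected human liver carcinoma cells (HG2L7.5c1; 20 DRE-firefly luciferase) were incubated 5 h, dosed, and kept 24 h at 37C. Agonism was scored from increased luciferase luminescence.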

The nature of experiment [3]: qHTS assay to identify small molecule that activate the aryl hydrocarbon receptor (AhR) signaling pathway - cell viability counter screen (AID 743086). Note: nearly all actives have a fitted effect of over 45% in size. Note: potency is the fitted concentration of half-maximal effect. The essentials: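 Cytotoxicity counter screen: CellTiter-Fluor signal (30 min, 37 C) in 4000 HepG2 cells/well carrying the DRE-luciferase reporter, following 24 h compound exposure at 37 C.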
The target in experiment [4] is Peroxisome proliferator-activated receptor gamma (Homo sapiens) (UniProt P37231). As to the kind of experiment: qHTS assay to identify small molecule agonists of the peroxisome proliferator-activated receptor gamma (PPARg) signaling pathway (AID 743094; active = well fitted activation curve with a large enough effect in the signal ratio in the repeat runs, not every such curve was filed as active; the % refers to the signal ratio). The essentials: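 Quantitative HTS agonist mode: stable HEK293H line with UAS-beta-lactamase reporter under PPARg control, 17 h compound exposure at 37C, fluorescence after 1 h FRET substrate loading at room temperature.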
Sequence of Peroxisome proliferator-activated receptor gamma (Homo sapiens) (P37231 whole entry, looked up): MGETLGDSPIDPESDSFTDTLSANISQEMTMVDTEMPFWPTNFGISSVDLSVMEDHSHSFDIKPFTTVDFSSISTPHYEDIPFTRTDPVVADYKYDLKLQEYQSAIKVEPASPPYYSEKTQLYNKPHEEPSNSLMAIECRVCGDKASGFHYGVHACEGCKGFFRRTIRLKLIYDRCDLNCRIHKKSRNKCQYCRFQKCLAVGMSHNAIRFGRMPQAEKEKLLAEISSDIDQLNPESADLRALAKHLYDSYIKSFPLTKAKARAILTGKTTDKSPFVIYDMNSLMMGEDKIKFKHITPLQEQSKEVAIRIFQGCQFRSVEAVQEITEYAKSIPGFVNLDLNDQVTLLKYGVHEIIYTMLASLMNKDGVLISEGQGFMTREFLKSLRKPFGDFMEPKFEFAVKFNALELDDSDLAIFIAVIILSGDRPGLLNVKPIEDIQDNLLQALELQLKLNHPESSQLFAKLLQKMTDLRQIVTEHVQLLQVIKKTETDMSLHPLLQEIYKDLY

For experiment [5] the target is unchanged. As to the kind of experiment: qHTS assay to identify small molecule antagonists of the peroxisome proliferator-activated receptor gamma (PPARg) signaling pathway (AID 743191; calls by dose curve; note: series mostly up to about 63 µM; nearly all actives have a fitted effect of over 30% in size). The essentials:
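Beta-lactamase reporter under UAS control in HEK293H PPARg-bla cells; compound treatment 17 h at 37C. Read-out: fluorescence intensity after 1 h room-temperature incubation with LiveBLAzer B/G FRET substrate.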

The nature of experiment [6]: qHTS assay to identify small molecule antagonists of the peroxisome proliferator-activated receptor gamma (PPARg) signaling pathway - cell viability counter screen (AID 743194). Note: nearly all actives have a fitted effect of over 55% in size. Particulars: Potency: co-treated with 50 nM rosiglitazone. The essentials: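 Viability was measured as CellTiter-Glo luminescence in GeneBLAzer PPARg UAS-bla HEK293H cells. These cells had been exposed 17 h at 37 C to compounds together with rosiglitazone at 50 nM final, with the beta-lactamase readout taken in the same wells.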

The nature of experiment [7]: qHTS assay for small molecule agonists of the antioxidant response element (ARE) signaling pathway - cell viability counter screen (AID 743203; calls by dose curve; note: nearly all actives have a fitted effect of over 55% in size). The essentials: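 Seeded at 2,000 cells/well, ARE-bla HepG2 cells were incubated 5 hrs before compound addition. After 16 hrs of treatment at 37C with 5% CO2, CellTiter-Glo reagent was added and luminescence read 30 min later.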

The nature of experiment [8]: qHTS assay for small molecule activators of the heat shock response signaling pathway - cell viability counter screen (AID 743209). Note: nearly all actives have a fitted effect of over 50% in size. The essentials: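 First, HSE-bla HeLa cells were seeded at 1500 cells/well and kept overnight at 37 C. Next, compounds were pinned in and incubated 5 h. After the FRET substrate step, CellTiter-Glo was added and luminescence read 30 min later.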

Experiment [9] can be described thus: qHTS assay for small molecule activators of the heat shock response signaling pathway (AID 743210; active = well fitted activation curve with a large enough effect in the signal ratio in the repeat runs, with a control signal flat, not every such curve was filed as active; the % refers to the signal ratio; note: potency is the fitted concentration of half-maximal effect;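 for activation: HeLa cells with beta-lactamase reporter driven by heat shock elements; series mostly up to about 63 µM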). The essentials: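 HeLa HSE-bla cells, overnight plating; cpd in DMSO 5 h, 37 C; LiveBLAzer B/G FRET substrate 2.5 h RT; fluorescence intensity read.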
Experiment [10] in a line: qHTS assay to identify small molecule agonists of the peroxisome proliferator-activated receptor delta (PPARd) signaling pathway - cell viability counter screen (AID 743211). Note: nearly all actives have a fitted effect of over 55% in size. The essentials:
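In the same wells used for beta-lactamase reporter measurement, cytotoxicity is scored by CellTiter-Glo. HEK293H PPARd-bla cells receive compound for 17 h at 37C following a 5 h settling period.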

The nature of experiment [11]: qHTS assay to identify small molecule antagonists of the peroxisome proliferator-activated receptor delta (PPARd) signaling pathway - cell viability counter screen (AID 743213). Note: nearly all actives have a fitted effect of over 50% in size. The essentials: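 CellTiter-Glo was added to PPARd-bla HEK293H wells following 17 h compound treatment in the presence of 300 nM L165041. Luminescence was recorded after 30 min at room temperature.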

Experiment [12] concerns the target Peroxisome proliferator-activated receptor delta (Homo sapiens) (UniProt Q03181). As to the kind of experiment: qHTS assay to identify small molecule antagonists of the peroxisome proliferator-activated receptor delta (PPARd) signaling pathway (AID 743215; active = well fitted inhibition curve with a large enough effect in the signal ratio in the repeat runs, not every such curve was filed as active; the % refers to the signal ratio;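 note: cells stimulated with agonist L165041 at 300 nM final during compound exposure; series mostly up to about 62 µM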). The essentials: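 Inhibition of L165041-driven (300 nM final) PPARd signaling is scored in HEK293H UAS-bla cells. Exposure lasts 17 h at 37 C; beta-lactamase activity is then read by FRET substrate fluorescence after 2 h at room temperature.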

Experiment [13] deals with Bile acid receptor (Homo sapiens) (UniProt Q96RI1). In words: qHTS assay to identify small molecule antagonists of the farnesoid-X-receptor (FXR) signaling pathway (AID 743217; active = well fitted inhibition curve with a large enough effect in the signal ratio in the repeat runs, not every such curve was filed as active; the % refers to the signal ratio). The essentials: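 Antagonist mode against 50 uM (final) chenodeoxycholic acid stimulation in FXR-bla HEK 293T cells, 16 h at 37 °C. Inhibition detected as reduced beta-lactamase activity via LiveBLAzer B/G FRET fluorescence after 2 h at room temperature.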
Sequence of Bile acid receptor (Homo sapiens) (Q96RI1 whole entry, looked up): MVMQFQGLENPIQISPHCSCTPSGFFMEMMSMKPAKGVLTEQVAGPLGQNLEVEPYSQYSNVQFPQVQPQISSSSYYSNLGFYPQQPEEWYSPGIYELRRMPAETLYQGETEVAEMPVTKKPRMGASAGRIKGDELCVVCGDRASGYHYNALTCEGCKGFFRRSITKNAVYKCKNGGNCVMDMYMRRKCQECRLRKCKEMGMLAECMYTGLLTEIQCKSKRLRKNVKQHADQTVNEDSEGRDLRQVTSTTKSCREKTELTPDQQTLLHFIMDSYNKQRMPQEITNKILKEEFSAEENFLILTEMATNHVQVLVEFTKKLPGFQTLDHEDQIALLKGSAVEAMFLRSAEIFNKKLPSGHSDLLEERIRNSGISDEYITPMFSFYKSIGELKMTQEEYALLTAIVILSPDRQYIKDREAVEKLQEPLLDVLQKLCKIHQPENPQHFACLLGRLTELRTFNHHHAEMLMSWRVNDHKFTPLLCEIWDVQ

A short description of experiment [14]: qHTS assay to identify small molecule agonists of the farnesoid-X-receptor (FXR) signaling pathway - cell viability counter screen (AID 743218). Note: nearly all actives have a fitted effect of over 45% in size. The essentials: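 Cytotoxicity counter-screen run in parallel, same wells: FXR-UAS-bla HEK 293T cells dosed 16 h at 37 C, viability read by CellTiter-Glo luminescence after 30 min at room temperature.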
The target in experiment [15] is Bile acid receptor (Homo sapiens) (UniProt Q96RI1). As to the kind of experiment: qHTS assay to identify small molecule agonists of the farnesoid-X-receptor (FXR) signaling pathway (AID 743220; active = well fitted activation curve with a large enough effect in the signal ratio in the repeat runs, not every such curve was filed as active; the % refers to the signal ratio). The essentials: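 Beta-lactamase reporter under UAS control in GeneBLAzer FXR HEK 293T cells (5000/well) measured with LiveBLAzer FRET substrate after 2 h at room temperature. Compound exposure lasted 16 h at 37C.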

The nature of experiment [16]: qHTS assay to identify small molecule antagonists of the farnesoid-X-receptor (FXR) signaling pathway - cell viability counter screen (AID 743221; active = well fitted cell-killing curve with a large enough effect in the repeat runs, not every such curve was filed as active; note: nearly all actives have a fitted effect of over 50% in size). The essentials: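 Here viability was scored by luminescence after CellTiter-Glo addition to wells already read for beta-lactamase. Prior treatment: compound plus CDCA (50 uM final), 16 h, 37 C, HEK 293T FXR-bla cells.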

Experiment [17] addresses Vitamin D3 receptor (Homo sapiens) (UniProt P11473). As to the kind of experiment: qHTS assay to identify small molecule agonists of the vitamin D receptor (VDR) signaling pathway (AID 743222; calls by dose curve). The essentials: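 Quantitative HTS agonist-mode screen: compounds in DMSO were pin-transferred onto VDR-bla cells and incubated 16 h at 37C, 5% CO2. Reporter activity was detected with LiveBLAzer B/G FRET substrate after 2 h at room temperature.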

Experiment [18] has the same target. As to the kind of experiment: qHTS assay to identify small molecule antagonists of the vitamin D receptor (VDR) signaling pathway (AID 743223; active = well fitted inhibition curve with a large enough effect in the signal ratio in the repeat runs, not every such curve was filed as active; the % refers to the signal ratio). The essentials: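 Inhibition of agonist-driven VDR signalling is scored in VDR-bla cells: 3 nM final 1alpha,25-dihydroxyvitamin D3 plus compound, 16 h at 37C, then beta-lactamase detection by FRET substrate fluorescence after 2 h.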

Experiment [19] can be described thus: qHTS assay for small molecule agonists of the antioxidant response element (ARE) signaling pathway (AID 743202; active = well fitted activation curve with a large enough effect in the signal ratio in the repeat runs, not every such curve was filed as active; the % refers to the signal ratio). The essentials:
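Quantitative high-throughput format in HepG2 cells bearing an integrated ARE-beta-lactamase reporter. Compound exposure lasted 16 h at 37 C, and fluorescence was read 2 h after adding LiveBLAzer B/G substrate at room temperature.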

In experiment [20] the target is Peroxisome proliferator-activated receptor delta (Homo sapiens) (UniProt Q03181). As to the kind of experiment: qHTS assay to identify small molecule agonists of the peroxisome proliferator-activated receptor delta (PPARd) signaling pathway (AID 743212; calls by dose curve). The essentials: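 HEK293H PPARd-bla cells; 5 h preincubation 37 C/5% CO2; compound (DMSO) 37 C; LiveBLAzer B/G FRET substrate 2 h RT; fluorescence intensity.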
Sequence of Peroxisome proliferator-activated receptor delta (Homo sapiens) (Q03181 whole entry, looked up): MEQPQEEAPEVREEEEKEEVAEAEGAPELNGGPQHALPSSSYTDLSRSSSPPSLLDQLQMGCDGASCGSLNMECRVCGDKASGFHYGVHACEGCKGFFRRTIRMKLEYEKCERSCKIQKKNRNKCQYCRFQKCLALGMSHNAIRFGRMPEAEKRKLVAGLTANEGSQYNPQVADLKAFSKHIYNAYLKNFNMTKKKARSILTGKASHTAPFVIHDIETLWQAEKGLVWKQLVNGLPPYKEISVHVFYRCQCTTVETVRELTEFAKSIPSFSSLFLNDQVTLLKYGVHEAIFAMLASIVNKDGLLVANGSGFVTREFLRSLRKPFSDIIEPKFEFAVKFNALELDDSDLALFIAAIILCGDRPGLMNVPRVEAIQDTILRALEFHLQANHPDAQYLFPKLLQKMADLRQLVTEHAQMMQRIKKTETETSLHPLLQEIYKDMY

Inconclusive results are not listed. More than one record can exist for a structure, and the calls need not agree. The source made the active and inactive calls. Unless noted, calls come from the whole dose curve; as a rule, active = well fitted curve in the direction sought with a large enough effect in the repeat runs; inconclusive = weak or mixed curves; inactive = no such curve, though single readings can be large; an effect the other way counts as inactive or inconclusive.

Sequence of Aryl hydrocarbon receptor (Homo sapiens) (P35869 whole entry, looked up): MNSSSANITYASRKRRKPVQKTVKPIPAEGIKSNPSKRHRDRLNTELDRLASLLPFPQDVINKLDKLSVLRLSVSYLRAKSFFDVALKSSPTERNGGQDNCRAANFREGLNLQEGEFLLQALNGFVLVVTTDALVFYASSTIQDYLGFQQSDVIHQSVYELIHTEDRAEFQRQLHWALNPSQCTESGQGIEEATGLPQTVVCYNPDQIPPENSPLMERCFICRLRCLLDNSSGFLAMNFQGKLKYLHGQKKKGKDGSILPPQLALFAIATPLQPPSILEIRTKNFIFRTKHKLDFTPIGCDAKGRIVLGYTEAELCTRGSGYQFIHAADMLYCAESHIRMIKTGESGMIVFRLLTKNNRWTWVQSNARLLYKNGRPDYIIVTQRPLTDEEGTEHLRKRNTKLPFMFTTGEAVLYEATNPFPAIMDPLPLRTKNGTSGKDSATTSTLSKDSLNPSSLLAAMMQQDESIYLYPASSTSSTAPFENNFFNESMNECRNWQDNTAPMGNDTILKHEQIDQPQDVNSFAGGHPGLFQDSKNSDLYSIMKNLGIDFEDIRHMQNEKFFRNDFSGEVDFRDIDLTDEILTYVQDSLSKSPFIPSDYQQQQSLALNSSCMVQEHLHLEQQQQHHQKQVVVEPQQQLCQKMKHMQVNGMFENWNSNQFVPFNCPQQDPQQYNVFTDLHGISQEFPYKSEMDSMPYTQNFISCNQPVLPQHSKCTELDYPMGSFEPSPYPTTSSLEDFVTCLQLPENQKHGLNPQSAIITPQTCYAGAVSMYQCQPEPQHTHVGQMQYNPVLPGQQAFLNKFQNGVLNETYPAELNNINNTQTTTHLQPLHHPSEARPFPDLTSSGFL
Sequence of Vitamin D3 receptor (Homo sapiens) (P11473 whole entry, looked up): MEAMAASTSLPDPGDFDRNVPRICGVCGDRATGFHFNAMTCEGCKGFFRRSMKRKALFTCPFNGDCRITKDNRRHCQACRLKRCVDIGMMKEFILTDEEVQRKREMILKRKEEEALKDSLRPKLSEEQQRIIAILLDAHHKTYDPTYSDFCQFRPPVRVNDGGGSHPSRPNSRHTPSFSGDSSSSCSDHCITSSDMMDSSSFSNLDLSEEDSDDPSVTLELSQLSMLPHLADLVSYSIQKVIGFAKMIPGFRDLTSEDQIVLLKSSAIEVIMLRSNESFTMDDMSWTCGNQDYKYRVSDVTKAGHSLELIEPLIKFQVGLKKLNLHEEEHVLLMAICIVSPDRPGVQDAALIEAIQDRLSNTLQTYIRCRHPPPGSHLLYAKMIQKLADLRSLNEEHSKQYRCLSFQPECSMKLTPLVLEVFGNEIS

Regarding `C[C@H](N)C(=O)c1ccccc1`, the Potency entry in [1], in experiment [2], in experiment [3], in experiment [5], in [6] and in experiment [7] was “inactive” each time. Further, the Potency result in experiment [8], in experiment [9], in experiment [10], in [11], in [12] and in experiment [14] was “inactive” in each case. In addition, the Potency entry in [16] is “inactive”. Besides, the outcome in experiment [4], in [13], in experiment [15], in experiment [17] and in experiment [18] was inactive.
With `CCC1(c2ccccc2)CCC(=O)NC1=O` (stereo not drawn), the Potency entry in [1], in experiment [2], in experiment [3], in [6], in experiment [19] and in experiment [7] was “inactive” in each case. In addition, the Potency entry in experiment [8], in experiment [9], in experiment [10], in [11], in experiment [12] and in experiment [14] was “inactive” in each case. The Potency entry in experiment [16] is “inactive”. In addition, the call in experiment [4], in experiment [20], in experiment [17] and in experiment [18] was inactive.
Consider `C[C@H]1CCCC(=O)CCC/C=C/c2cc(O)cc(O)c2C(=O)O1`, for which the Potency in experiment [1] is 18.6 µM (active); in [3], 37.1 µM (active) and inactive; in [9] it was 12.7 µM (active). The Potency entry in experiment [2], in [5], in experiment [7], in experiment [10], in experiment [11] and in [16] was “inactive” in each case. Moreover, the result in [4] and in experiment [20] was inactive.
On to `CCCCCCC(=O)CCCCCC/C=C/C[C@@H](O)[C@H](O)[C@@](N)(CO)C(=O)O`, for which the Potency entry in experiment [1], in experiment [2], in [3], in experiment [6], in experiment [7] and in experiment [8] was “inactive” in each case. In addition, the Potency entry in experiment [9], in [10], in experiment [12] and in experiment [16] was “inactive” throughout. In addition, the call in experiment [4], in [20], in [17] and in experiment [18] was inactive.
For the molecule `C=C(Cl)CSC(=S)N(CC)CC`, the Potency in [1] was 18.8 µM (active). In addition, the Potency entry in experiment [2], in experiment [3], in [6], in [7], in [10] and in [11] was “inactive” each time. Further, the Potency result in experiment [14] and in experiment [16] was “inactive” each time. The outcome in experiment [4], in [20], in [13], in experiment [15], in experiment [17] and in experiment [18] was inactive.
On to `CC(C)[N+](C)(CCC(C(N)=O)(c1ccccc1)c1ccccc1)C(C)C`, for which the Potency result in experiment [1], in experiment [2], in experiment [3], in [6], in experiment [7] and in experiment [8] was “inactive” throughout. In addition, the Potency entry in experiment [9], in experiment [10] and in experiment [16] was “inactive” each time. Besides, the molecule was called inactive in experiment [4].
Take `Nc1c(Cl)c(F)nc(OCC(=O)O)c1Cl`: the Potency result in experiment [1], in [2], in experiment [3], in experiment [6], in experiment [19] and in experiment [7] was “inactive” throughout. In addition, the Potency result in experiment [8], in experiment [9], in [10] and in experiment [11] was “inactive” in each case. For the same molecule, the result in experiment [4], in experiment [17] and in experiment [18] was inactive.
`CN(C)C1CCCCC1`: the Potency result in experiment [1], in experiment [2], in experiment [3], in experiment [19], in [7] and in experiment [8] was “inactive” in each case. Moreover, the Potency entry in experiment [10], in experiment [11], in [12], in [14] and in experiment [16] was “inactive” throughout. Besides, the molecule was classed as inactive in experiment [4], in experiment [20], in experiment [17] and in experiment [18].
Regarding `C=CC=O`, the Potency result in [1], in [2], in experiment [3], in experiment [6], in experiment [7] and in experiment [8] was “inactive” each time. Also, the Potency result in experiment [9], in [10], in experiment [14] and in experiment [16] was “inactive” in each case. The result in experiment [4], in experiment [20], in experiment [17] and in [18] was inactive.
For `CCN[C@@H](C)Cc1ccccc1`, the Potency result in [1], in experiment [2], in experiment [3], in experiment [7], in [8] and in experiment [9] was “inactive” in each case. For the same molecule, the Potency result in [10], in experiment [11], in experiment [14] and in experiment [16] was “inactive” throughout. Moreover, the call in experiment [4], in [20], in experiment [13], in experiment [15], in experiment [17] and in [18] was inactive.

Source of the values: PubChem BioAssay (Tox21).
